# Source: the supplement of paper PMC9337992
# ± gives the standard deviation of the averaged measurements.
# How the values were obtained:
# Experiment in all cases: cell proliferation (confluence) relative to DMSO control; higher = less growth inhibition
# Settings in all cases: 5 uM; 6 d
# BT549 = test system: BT549
# Method in brief: (§1)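 Triple-negative breast cancer cell lines were seeded into 384-well plates at 500 cells per well. Once they had attached, each epigenetic chemical probe in DMSO was added at a final 5 μM for 6 d, with four replicate wells per compound on every plate. Images were taken on an IncuCyte ZOOM with a ×10 objective in phase-contrast and processed in Incucyte 2016 software. Confluence was expressed relative to wells given DMSO alone.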
# CAL120 = test system: CAL120
# Method in brief: as §1
# HCC1143 = test system: HCC1143
# Method in brief: as §1
# HCC1395 = test system: HCC1395
# Method in brief: as §1
# HCC153 = test system: HCC153
# Method in brief: as §1
# HCC1806 = test system: HCC1806
# Method in brief: as §1
# HCC38 = test system: HCC38
# Method in brief: as §1
# HCC70 = test system: HCC70
# Method in brief: as §1
# Hs578-T = test system: Hs578-T
# Method in brief: as §1
# MB157 = test system: MB157
# Method in brief: as §1
# SUM149-PT = test system: SUM149-PT
# Method in brief: as §1
# SUM159-PT = test system: SUM159-PT
# Method in brief: as §1
SMILES,cell proliferation (BT549),cell proliferation (CAL120),cell proliferation (HCC1143),cell proliferation (HCC1395),cell proliferation (HCC153),cell proliferation (HCC1806),cell proliferation (HCC38),cell proliferation (HCC70),cell proliferation (Hs578-T),cell proliferation (MB157),cell proliferation (SUM149-PT),cell proliferation (SUM159-PT)
O=C(O)CNC(=O)c1c(O)c2ccccc2n(Cc2ccccc2)c1=O,99.17 ± 0.41%,88.7 ± 5.2%,97.3 ± 1.9%,99.51 ± 0.21%,83.7 ± 4.2%,98.07 ± 0.77%,98.2 ± 1.1%,98.48 ± 0.74%,95 ± 1.8%,95.4 ± 3.5%,88 ± 5%,99.986 ± 0.0083%
c1ccc([C@@H]2C[C@H]2NC2CCNCC2)cc1,99.73 ± 0.11%,90.8 ± 1.6%,97.61 ± 0.58%,99.99 ± 0.0084%,86.3 ± 2.5%,99.68 ± 0.28%,99.69 ± 0.18%,90.9 ± 5.3%,96.3 ± 1.6%,86.3 ± 7.8%,64.1 ± 20%,99.974 ± 0.029%
COc1cc(C(=O)N2CC[C@@H](O)[C@@H](N)C2)cc2nc(-c3cc4ccccc4n3CC3CC3)n(C)c12,97.5 ± 1.7%,97.9 ± 2.2%,97.3 ± 1.2%,99.953 ± 0.017%,59.2 ± 12%,79.3 ± 7.7%,99.49 ± 0.46%,88.1 ± 8%,97.5 ± 1.4%,90.8 ± 11%,87.2 ± 9.1%,99.994 ± 0.0032%
